Rows were chosen to be rich in hits. Some 7.6% of all compounds tested hit in one or more screens of this group.
hERG WT inh: blocks the wildtype human KCNH2 potassium channel | Q12809 | U2OS, BacMam KCNH2, thallium flux FluxOr; hits give low values | activity change, % at 1.84 µM | hit rate 0.37% among 340,000 | AID 720551;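 active means maximum activity change below -70%; inconclusive means maximum activity change between -70% and -50%; inactive means maximum activity change above -50%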; further: on the % scale 0 is the no-effect control and ±100 the full control effect
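U2OS cells were transduced with wild-type KCNH2 virus (2.03 x 10^8 / mL) for 4 h at room temperature, then cultured overnight at 37 C. Thallium flux was read with FluxOr dye. Rate constants were normalized to DMSO controls.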
KB-3-1 tox: kills parental KB-3-1 adenocarcinoma cells. KB-3-1 viability, CellTiter-Glo ATP luminescence, 72 h. Potency, µM (series often up to 46.1 µM), actives largely listed as cytotoxic. hit rate 1.4% among 400,000. AID 1347075; further: potency means the concentration at half of the fitted maximal effect; on the % scale 0 is the no-effect control and ±100 the full control effect; nearly all actives have a fitted effect of over 60% in size
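Luminescent ATP read-out (CellTiter-Glo) measures survival of drug-naive KB-3-1 cells after 72 h compound exposure at 37 °C. Titration series was screened from lowest to highest concentration, with DMSO vehicle plates as background controls.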
KB-V1 cytotox: kills drug-selected multidrug resistant KB-V1 cells. KB-V1 MDR cells viability, CellTiter-Glo, 72 h. Potency, µM (top dose mostly 46.1 µM), actives largely listed as cytotoxic. hit rate 3.4% among 400,000. AID 1347076; further: potency means the concentration at half of the fitted maximal effect; on the % scale 0 is the no-effect control and ±100 the full control effect; nearly all actives have a fitted effect of over 60% in size
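Drug-selected KB-V1 cells, grown in DMEM lacking phenol red with 10% FBS, receive compound titrations; after three days at 37 degrees C, surviving cell ATP is quantified by CellTiter-Glo luminescence and responses normalized and curve-fitted.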
KCNH2 3.1 inh: KCNH2 3.1 (human) potassium channel inhibition. U2OS KCNH2 3.1, thallium flux FluxOr; hits give low values. activity change, % (tested at about 1.8 µM). hit rate 0.95% among 340,000. AID 720553;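 active means maximum activity change below -70%; inconclusive means maximum activity change from -70% to -50%; inactive means maximum activity change above -50%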;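 further: thallium influx rate constant from kinetic fluorescence after stimulation buffer; on the % scale 0 is the no-effect control and ±100 the full control effect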
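Thallium flux via FluxOr fluorescence (Red40 quencher, 45 min loading) in U2OS cells virally expressing the KCNH2 3.1 isoform (1.77 x 10^8 /mL virus, overnight at 37 C). Rate constants from 2-min kinetic reads post-stimulation, normalised to positive and negative controls.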
MCF10A rerep: inducers of DNA re-replication in MCF 10A breast cells; Potency, µM (doses to about 46.1 µM), for inactives: at the top dose activity, positive = re-replication, usual class: activators; MCF 10A DNA re-replication, Hoechst nuclear intensity, 48 h; hit rate 2.9% among 350,000; further: potency means the concentration at half of the fitted maximal effect; % of control where 0% means no effect; nearly all actives have a fitted effect of over 50% in size
SW480 rerep: induces DNA re-replication in SW480 colon adenocarcinoma cells. SW480 DNA re-replication, Hoechst DNA content imaging, 48 h. hit rate 1.8% among 340,000. Potency, µM (series often up to 46.1 µM), without a hit: at the highest dose re-replication activation, actives largely listed as activators; further: potency means the concentration at half of the fitted maximal effect; % of control where 0% means no effect; nearly all actives have a fitted effect of over 55% in size
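DNA re-replication was detected as more nuclei of elevated Hoechst intensity after 48 hr exposure to compound (23 nL pinned per well of 250 cells).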
The depositor's hits bear a star; i = inactive; ? = inconclusive; / = no result given; [ ] = dose if it differs, or a comment. Unless noted, the call rests on the fitted dose curve; in most records, active means well fitted curve in the direction sought with a large enough effect; inconclusive means small, poorly fitted or top-dose-only effect, or another doubt; inactive means no such curve, though single readings can be large; an effect the other way counts as inactive or inconclusive.

SMILES	hERG WT inh	KB-3-1 tox	KB-V1 cytotox	KCNH2 3.1 inh	MCF10A rerep	SW480 rerep
COc1ccccc1-c1cc2nc(-c3ccccc3)cc(N3CCN(C(=O)c4ccoc4)CC3)n2n1	20	?	9.2µM*	-31	/	/
CN(C)S(=O)(=O)c1cccc(NC(=O)CSc2nnnn2-c2ccccc2)c1	-4	i	10µM*	-13	6%	-37%
CCOc1ccc(CCNC(=O)c2ccc(C)c(S(=O)(=O)N3CCOCC3)c2)cc1OCC	-8	?	21µM*	13	0%	-5%
O=C(COC(=O)/C=C/c1ccccc1)Nc1cc(C(F)(F)F)ccc1N1CCOCC1	-3	i	i	10	-8%	5%
CC(CC(=O)NCCc1ccc(S(N)(=O)=O)cc1)c1ccccc1 (centres undefined)	15	i	i	-12	10%	-2%
N#Cc1c(NC(=O)c2cc(C3CC3)on2)sc2c1CCC2	-8	13µM*	i	-1	3.3µM*	21µM*
O=C(Nc1ccc(Nc2ccccc2)cc1)c1ccc(Cl)cc1	0	i	i	14	6%	9%
O=C(Nc1nc2ccc(F)cc2s1)c1ccccn1	12	?	i	-10	18µM*	5.2µM*
Cc1ccccc1N(C(=O)c1snc(C(N)=O)c1N)C(C(=O)NC1CCCCC1)c1ccc(O)cc1 (centres undefined)	-1	?	i	2	?	16µM*
O=C(CSc1nc(-c2ccccc2)[nH]c1-c1ccccc1)Nc1ccc2c(c1)OCCO2	/	i	i	/	/	/
CNC(=S)Nc1ccc(-c2nc3ccc(C)cc3s2)cc1	-6	i	i	5	22µM*	?
CCC(CC)NC(=O)Cc1ccccc1[N+](=O)[O-]	-5	i	i	/	-4%	1%
CC(=O)N1C[C@H]2CON(C)[C@H]2C[C@H]1c1cccc(-c2cc(Cl)cc(Cl)c2)c1	-2	i	i	-6	/	/
CCOC(=O)C1=C(Nc2ccc(OC)cc2)C(N)=NC1=N	-1	?	1.8µM*	14	/	/
COc1ccc2cc(C(C)C(=O)Nc3cccc(S(=O)(=O)N(C)C)c3)ccc2c1 (centres undefined)	-2	21µM*	13µM*	8	?	-5%
CC(C)(C)NS(=O)(=O)c1cccc(S(=O)(=O)c2cccc(S(=O)(=O)NC(C)(C)C)c2)c1	29	i	15µM*	-5	21%	?
COc1cc(C(=O)Nc2ccc3c(c2)N(C(=O)CCN(C)C)c2ccccc2CC3)cc(OC)c1OC	6	i	?	5	13µM*	?
Cc1ccc(-c2noc(CCC(=O)N(C)c3ccccc3C)n2)cc1	-6	?	13µM*	-4	3%	4%
O=C(c1ccc2c(c1)OCCO2)C1CCN(S(=O)(=O)c2ccccc2F)CC1	25	i	23µM*	1	1%	0%
O=C(Cn1cncn1)N/N=C/c1cccc(Cl)c1	2	i	i	2	5%	-14%
CC1(C(=O)NS(=O)(=O)c2ccc(Br)cc2)CCN1C(=O)C1CCCCC1 (centres undefined)	/	i	i	/	/	/
Cc1ccc(/C=N/n2cc(-c3ccccc3)[nH]c2=S)s1	-10	i	i	-36	6%[9.22 µM]	18µM*
N#C/C(=C\c1ccc(-c2ccccc2C(=O)O)o1)c1nc2ccccc2[nH]1	-6	i	?	2	?	?
C=CC[n+]1cccc2cccc(O)c21	/	i	i	/	/	/
COc1cc(C)ccc1S(=O)(=O)NC(=O)C1(C)CCN1C(=O)Cc1ccc(Cl)cc1Cl (centres undefined)	/	i	i	/	/	/
CC(C)c1c(C#N)c(N)nc(SCC(=O)c2cc3ccccc3oc2=O)c1C#N	-3	?	?	-7	15µM*	?
Cc1cc(N2CCN(S(=O)(=O)c3ccccc3)CC2)c2ccccc2n1	-109*	i	?	-43	3.7µM*	?
C=CCN(CC=C)C(=O)C1CCN(S(=O)(=O)c2ccc(-n3cnnn3)cc2)CC1	-5	i	i	4	2%	-4%
